For eight compounds, growth results are on record in PubChem BioAssay (NCI).

The panel holds about 83,000 compounds, 20% with a hit somewhere; the sample as a whole holds those more often.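 Results are percent growth after 48 hours of single-concentration exposure. 100 means growth as in untreated cells, lower positive values show inhibition; negative values down to -100 show cell death.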 A number with no mark means an inactive call. Active and inactive are the calls of the source. Rule for the calls: active = growth percent below 10; inactive = the rest.

Test systems include SK-MEL-2 melanoma; EKVX NSCLC; SN12C renal; UO-31 renal; TK-10 renal; ACHN renal; CAKI-1 renal; A498 renal; CCRF-CEM leukemia; MOLT-4 leukemia; SR leukemia; RPMI-8226 leukemia; OVCAR-8 ovarian; OVCAR-5 ovarian; OVCAR-4 ovarian; SK-OV-3 ovarian; IGROV1 ovarian; OVCAR-3 ovarian; HS 578T breast; NCI/ADR-RES ovarian.
Common to all, as to experiment: NCI-60 one-dose screen, 48 h (100 = growth as untreated, 0 = no growth, -100 = all killed)
Holding throughout (conditions): 10 µM unless noted

For the compound `COC(=O)CC/C(C)=N\Nc1ccc([N+](=O)[O-])cc1`, the growth in the assay on SK-MEL-2 melanoma was 57.3%; in the assay with EKVX NSCLC, 59.2%; with SN12C renal, 81.9%; in the assay on UO-31 renal, 35.5%; in the assay with TK-10 renal it was 63.3%; with ACHN renal, 36.2%. Also, the growth with CAKI-1 renal was 41.4%; in the assay on A498 renal, 77.3%; with CCRF-CEM leukemia, 35%; in the assay with MOLT-4 leukemia, 34%; with SR leukemia it was 34.6%; in the assay with RPMI-8226 leukemia, 51.8%. The growth in the assay on OVCAR-8 ovarian was 59.1%; in the assay on OVCAR-5 ovarian, 79.4%; in the assay on OVCAR-4 ovarian, 76.3%; in the assay with SK-OV-3 ovarian, 62.5%; with IGROV1 ovarian, 74.2%; in the assay with OVCAR-3 ovarian, 88.3%. The growth with HS 578T breast is 81.7%; in the assay on NCI/ADR-RES ovarian, 78%.
On to `Cc1cc(NC(=O)COC(=O)c2sc3cc(F)ccc3c2Cl)no1`, for which the growth with SK-MEL-2 melanoma is 44.8%; with EKVX NSCLC, 105%; in the assay with SN12C renal it was 107%; with UO-31 renal, 39.2%; in the assay with TK-10 renal, 125%; in the assay with ACHN renal, 106%. In addition, the growth in the assay with CAKI-1 renal is 110%; with A498 renal, 103%; with CCRF-CEM leukemia, 66.9%; with MOLT-4 leukemia, 108%; in the assay on SR leukemia it was 108%; in the assay with RPMI-8226 leukemia, 114%. Further, the growth in the assay with OVCAR-8 ovarian was 112%; with OVCAR-5 ovarian, 100%; in the assay on OVCAR-4 ovarian, 105%; with SK-OV-3 ovarian it was 111%; in the assay with IGROV1 ovarian, -31.8% (active); in the assay on OVCAR-3 ovarian it was 120%. Moreover, the growth is 123% in the assay with HS 578T breast and 107% in the assay on NCI/ADR-RES ovarian.
As to `O=C1CCCCC=C1C[N+](=O)[O-]`, the growth was 102% with SK-MEL-2 melanoma; 103% in the assay with EKVX NSCLC; 95.7% in the assay on SN12C renal; 53.5% in the assay on UO-31 renal; 107% with TK-10 renal; 75.8% in the assay on ACHN renal. Further, the growth was 76% in the assay with CAKI-1 renal; 117% with A498 renal; 54.2% with CCRF-CEM leukemia; 42.5% with MOLT-4 leukemia; 2.57% (active) in the assay on SR leukemia; 60.6% in the assay on RPMI-8226 leukemia. The growth is 86.8% in the assay with OVCAR-8 ovarian; 104% with OVCAR-5 ovarian; 94.9% with OVCAR-4 ovarian; 99.1% in the assay on SK-OV-3 ovarian; 91.6% in the assay with IGROV1 ovarian; 61% in the assay on OVCAR-3 ovarian. For the same compound, the results for the growth in the assay on HS 578T breast and in the assay on NCI/ADR-RES ovarian were 107% and 101%, respectively.
Regarding `O=C(O)C(=Cc1c2ccccc2cc2ccccc12)C(=O)O`, the growth is 104% in the assay with SK-MEL-2 melanoma; 104% with EKVX NSCLC; 101% in the assay with SN12C renal; 82% in the assay on UO-31 renal; 93.3% in the assay with TK-10 renal; 97.6% in the assay with ACHN renal. The growth in the assay on CAKI-1 renal is 99.9%; with A498 renal, 83.3%; in the assay with CCRF-CEM leukemia, 101%; in the assay with MOLT-4 leukemia, 92.4%; in the assay with SR leukemia it was 102%; with RPMI-8226 leukemia, 103%. The growth was 104% in the assay on OVCAR-8 ovarian; 112% in the assay on OVCAR-5 ovarian; 117% with OVCAR-4 ovarian; 107% in the assay with SK-OV-3 ovarian; 111% with IGROV1 ovarian; 118% in the assay on OVCAR-3 ovarian. The growth in the assay with HS 578T breast was 106%; with NCI/ADR-RES ovarian, 98.3%.
In the case of `Nc1cccc2c1CN(C1CCC(=O)NC1=O)C2=O` (stereo not given), the growth with SK-MEL-2 melanoma was 113%; in the assay on EKVX NSCLC it was 94.7%; in the assay with SN12C renal it was 106%; in the assay with UO-31 renal it was 101%; in the assay on TK-10 renal it was 132%; in the assay on ACHN renal, 105%. For the same compound, the growth is 95.6% with CAKI-1 renal; 84.8% in the assay on A498 renal; 98.7% in the assay on CCRF-CEM leukemia; 95.1% in the assay with MOLT-4 leukemia; 71.8% with SR leukemia; 109% in the assay on RPMI-8226 leukemia. The growth with OVCAR-8 ovarian was 81.1%; in the assay with OVCAR-5 ovarian it was 95.6%; in the assay on OVCAR-4 ovarian, 105%; in the assay on SK-OV-3 ovarian it was 93.1%; in the assay on IGROV1 ovarian it was 29.8%; in the assay with OVCAR-3 ovarian, 108%. The growth with HS 578T breast was 112%; with NCI/ADR-RES ovarian it was 104%.
Regarding `CC(=O)Oc1cccc(OC(C)=O)c1OC(C)=O`, the growth in the assay with SK-MEL-2 melanoma was 103%; in the assay on EKVX NSCLC, 95.4%; in the assay with SN12C renal it was 99.4%; in the assay with UO-31 renal it was 76.6%; in the assay with TK-10 renal it was 107%; in the assay on ACHN renal, 102%. In addition, the growth with CAKI-1 renal was 84%; in the assay with A498 renal it was 87.3%; in the assay on CCRF-CEM leukemia it was 100%; with MOLT-4 leukemia, 82.4%; in the assay with SR leukemia it was 89.6%; in the assay with RPMI-8226 leukemia it was 105%. For the same compound, the growth with OVCAR-8 ovarian is 106%; with OVCAR-5 ovarian it was 99.9%; in the assay on OVCAR-4 ovarian, 105%; in the assay with SK-OV-3 ovarian it was 87%; in the assay on IGROV1 ovarian, 101%; with OVCAR-3 ovarian, 111%. For the same compound, the growth in the assay on HS 578T breast is 107%; in the assay on NCI/ADR-RES ovarian, 108%.
Turning to `O=C1CCC/C=C\C[C@H]2C=CC(=O)/C2=C/C[C@H](C/C=C\CC(F)(F)F)O1`, the growth in the assay with SK-MEL-2 melanoma was -20.9% (active); with EKVX NSCLC, -17.7% (active); in the assay on SN12C renal, -6.43% (active); in the assay with UO-31 renal it was -93% (active); with TK-10 renal it was -33.6% (active); in the assay on ACHN renal, -84.8% (active). For the same compound, the growth is 16% in the assay with CAKI-1 renal; -75.2% (active) with A498 renal; -5.64% (active) in the assay on CCRF-CEM leukemia; -0.696% (active) in the assay on MOLT-4 leukemia; 4.02% (active) in the assay on SR leukemia; -4.51% (active) in the assay on RPMI-8226 leukemia. Also, the growth is 10.4% with OVCAR-8 ovarian; -6.91% (active) with OVCAR-5 ovarian; 20.6% in the assay with OVCAR-4 ovarian; -7.52% (active) in the assay with SK-OV-3 ovarian; -25.8% (active) in the assay on IGROV1 ovarian; -69.7% (active) with OVCAR-3 ovarian. Further, the growth with HS 578T breast is 23.2%; with NCI/ADR-RES ovarian it was 8.83% (active).
In the case of `COc1cc(-c2csc(NC(=O)c3cc(C(F)(F)F)cc(C(F)(F)F)c3)n2)cc(OC)c1OC`, the growth in the assay with SK-MEL-2 melanoma was 21.5%; in the assay on EKVX NSCLC it was 9.17% (active); in the assay on SN12C renal, 25.3%; in the assay with UO-31 renal it was 21.3%; with TK-10 renal, 33%; with ACHN renal, 36.1%. For the same compound, the growth with CAKI-1 renal is 43.2%; in the assay with A498 renal, 11.1%; in the assay with CCRF-CEM leukemia, 29.3%; with MOLT-4 leukemia, 20.5%; with SR leukemia, 40.4%; in the assay on RPMI-8226 leukemia, 14.1%. The growth in the assay with OVCAR-8 ovarian is 25.5%; in the assay with OVCAR-5 ovarian, 60.1%; in the assay with OVCAR-4 ovarian, 23.4%; with SK-OV-3 ovarian it was 35.4%; with IGROV1 ovarian, 46%; in the assay with OVCAR-3 ovarian, 10.6%. In addition, the results for the growth with HS 578T breast and in the assay with NCI/ADR-RES ovarian were 35.1% and 16.2%, respectively.
